Assay results taken from PubChem BioAssay (EPA / NIEHS).
Calls of active or inactive are those of the source. Rule for the calls: active = hit-call score of the fitted dose curve at least 0.9, where 1 is the maximum; inactive = score below 0.9.

Test: APR_HepG2_p53Act_24hr: Apredica 24-hour HepG2 Assay for p53 Activation (AID 2282913)
Settings: high-content imaging, actives raise or lower the signal
Procedure: APR_HepG2_24hr is a cell-based, multiplexed-readout assay that uses HepG2, a human liver cell line, with measurements taken at 24 hours after chemical dosing in a 384-well plate.APR_HepG2_p53Act_24hr is one of 10 assay component(s) measured or calculated from the APR_HepG2_24hr assay. It is designed to make measurements of dna content, a form of viability reporter, as detected with fluorescence intensity signals by HCS Fluorescent Imaging technology.Data from the assay component APR_HepG2_p53Act_24hr was analyzed into 1 assay endpoint. This assay endpoint, APR_HepG2_p53Act_24hr, was analyzed with bidirectional fitting relative to DMSO as the negative control and baseline of activity. Using a type of viability reporter, measures of protein for gain or loss-of-signal activity can be used to understand the signaling at the pathway-level as they relate to the gene TP53. Furthermore, this assay endpoint can be referred to as a primary readout, because this assay has produced multiple assay endpoints where this one serves a signaling function. To generalize the intended target to other relatable targets, this assay endpoint is annotated to the dna binding intended target family, where the subfamily is tumor suppressor.
Cells were treated with dimethyl sulfoxide (DMSO) as a solvent control at a final concentration of 0.5% v/v or with compounds in DMSO with a resulting final DMSO concentration of 0.5% v/v. Compound treatment was done at concentrations of 0.39, 0.78, 1.56, 3.12, 6.24, 12.5, 25, 50, 100, and 200 uM in duplicate on each plate. Cells were treated with compounds for 1, 24, or 72 hr. Carbonyl […] m-chloro-phenylhydrazone (CCCP) and taxol were used as positive controls for mitochondrial function and cytoskeletal stability, respectively; DMSO served as the negative control for this experiment. Cells were fixed by the direct addition of 50 uL formaldehyde in Hank's Balanced Salt Solution (HBSS) to a final concentration of 3.7%. After incubation in the fixation medium for 30 min at room temperature (293-298 K), cells were rinsed twice with HBSS and treated with cell permeabilization buffer (16 uL of 0.5% Triton X-100) for 10 min at room temperature (293-298 K) before labeling. For mitochondrial membrane potential and mitochondrial measurements, pre-fixed cells were incubated with 50 uL of MitoTracker Red CMXRos (Invitrogen) at a concentration of 250 nM for 30 min before fixation. In the remaining cases, post-fixed cells were labeled by incubation with a multiplexed mixture of primary antibodies in HBSS for 60 min at room temperature (293-298 K) to detect immunoreactivity of c-Jun (1:500), phospho-histone H3 (1:100), phospho-histone H2A.x (1:200), p53 (1:400), alpha-tubulin (1:200) and Hoechst 33342 (2 ug/mL). Cells were labeled for multiplexed imaging on two separate plates: a) Hoechst 33342, MitoTracker Red, phospho-histone H3, and alpha-tubulin, and b) Hoechst 33342, phospho-histone H2A.x, and c-Jun. A final rinse with HBSS (50 uL) was performed before analysis. The primary and secondary antibodies for the proteins were phospho-histone H3 (rabbit anti-phospho-histone H3 and FITC-donkey anti-rabbit IgG), phospho-histone H2A.x (mouse anti-phospho-histone H2A.x and FITC-donkey anti-mouse IgG), c-Jun (rabbit anti-phospho-c-Jun and Cy3-donkey anti-rabbit IgG), p53 (sheep anti-p53 and Cy5-donkey anti-sheep IgG), alpha-tubulin (mouse anti-alpha-tubulin and Cy5-donkey anti-mouse IgG). These antibodies are available as the CellCiphr HepG2 assay kit (Millipore).Digital images of each well were captured using a Cellomics ArrayScan VTI (Thermo Scientific Cellomics) (0.8 NA objective, 0.63x optical coupler, and XF-93 filter set) at 20x magnification. The images were acquired using the autofocus feature of the ArrayScan instrument, which entails the following steps. First, the camera focuses on channel 1 (Hoechst 33342), where nuclei are identified. Second, a Z offset of 1 um is used for capturing mitochondria (MitoTracker Red). […]

Row | SMILES | outcome | AC50
1 | Nc1ccc(Cc2ccc(N)cc2)cc1 | inactive | –
2 | CCCCCOC(=O)c1ccccc1C(=O)OCCCCC | inactive | –
3 | CC(C)(C)OOC(=O)c1ccccc1 | – | 22.8 µM (active)
4 | CS(=O)(=O)NC(=O)c1cc(Oc2ccc(C(F)(F)F)cc2Cl)ccc1[N+](=O)[O-] | inactive | –
5 | O=[N+]([O-])c1ccc(Oc2ccc(Cl)cc2Cl)cc1 | inactive | –
6 | Cc1ccc(N)c(N)c1 | inactive | –
7 | Clc1ccc(Cl)c(Cl)c1 | inactive | –
8 | COc1cc(C=O)cc2c1[C@H](COC(N)=O)[C@]1(OC(C)=O)ON2C[C@H]2[C@@H]1N2C(C)=O | inactive | –
9 | CCCCCCCCn1sccc1=O | – | 3.62 µM (active)
10 | Cc1cccc(N)c1N | inactive | –
11 | Clc1ccc(C(c2ccc(Cl)cc2)C(Cl)(Cl)Cl)cc1 | – | 54.7 µM (active)
12 | CCOc1cccc(C2(N3CCN(c4ccccc4)CC3)CCC(C)CC2)c1 (stereo not given) | inactive | –
13 | C=CCc1ccc2c(c1)OCO2 | inactive | –
14 | CCN(CC)CCO | inactive | –
15 | CC(C)(C)OOC(C)(C)CCC(C)(C)OOC(C)(C)C | inactive | –
16 | CNC(=O)Oc1cccc2c1OC(C)(C)C2 | inactive | –
17 | CCC[CH2][Sn]([Cl])([CH2]CCC)[CH2]CCC | – | 0.388 µM (active)
18 | Nc1ccc(N=Nc2ccccc2)cc1 | inactive | –
19 | Clc1ccc(C(c2ccc(Cl)cc2)C(Cl)Cl)cc1 | – | 107 µM (active)
20 | [Cl-].[Cl-].[Hg+2] | – | 15.7 µM (active)

Row | SMILES | outcome | AC50
21 | CC(O)CCO (stereo not given) | inactive | –
22 | Nc1cc(Cl)cc(C(=O)O)c1Cl | inactive | –
23 | N#CC(Br)(Br)C(N)=O | inactive | –
24 | CCC12COCN1COC2 | – | 86 µM (active)
25 | OCCCl | inactive | –
26 | O=C1CCCO1 | inactive | –
27 | Cn1cc(-c2ccccc2)c(=O)c(-c2cccc(C(F)(F)F)c2)c1 | inactive | –
28 | O=C(N[C@H](c1ccccc1)[C@@H]1CN2CCC1CC2)c1c(Cl)ccc(C(F)(F)F)c1Cl | – | 101 µM (active)
29 | CCCCCCCCCCCCCN1CC(C)OC(C)C1 (stereo not given) | – | 66.8 µM (active)
30 | COC(=O)c1ccccc1N | inactive | –
31 | Cc1ccc(N=C=O)cc1N=C=O | inactive | –
32 | CCCCOC(=O)c1ccccc1C(=O)OCc1ccccc1 | inactive | –
33 | CCCCCCCCOC(=O)c1ccc(C(=O)OCCCCCCCC)c(C(=O)OCCCCCCCC)c1 | inactive | –
34 | Cc1cc(N=Nc2ccccc2C)ccc1N | inactive | –
35 | O=Cc1ccco1 | inactive | –
36 | CC(C)(C)C(O)(CCc1ccc(Cl)cc1)Cn1cncn1 (stereo not given) | – | 110 µM (active)
37 | [As]#[In] | inactive | –
38 | ClC1=C(Cl)[C@]2(Cl)[C@H]3[C@H]([C@@H]4C=C[C@H]3C4)[C@@]1(Cl)C2(Cl)Cl | – | 49.7 µM (active)
39 | CC(C)(OOC(C)(C)c1ccccc1)c1ccccc1 | inactive | –
40 | c1ccc2c(c1)-c1cccc3cccc-2c13 | inactive | –
